hgDAF-12 ag – activates the H. glycines DAF-12 receptor ligand-binding domain. 1.8% of 370,000 active. HEK293 GAL4-hgDAF12 UAS-luciferase reporter, agonist luminescence; normalized to butyrate control. activation, % at 6.8 µM;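 active = activation above a cutoff set at the mean of all screened compounds plus 3 SD, cut at about 10% in these data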;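 also: 0% = DMSO wells and 100% = sodium butyrate wells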
DAX1 inh-1 – inhibitors of human orphan nuclear receptor DAX1 (NR0B1); inhibition, % at 6.75 µM; P51843; HEK293 Gal4-DAX1 luciferase reporter, luminescence; 0.99% of 340,000 active;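 active = inhibition above the mean over all tested compounds plus 3 SD, cut at about 4.2% in these data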;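 also: 0% = DAX1-transfected cells with DMSO and 100% = empty-vector control cells with DMSO; inhibition shows as a rise in luminescence from relieved DAX1 repression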
Target sequence (P51843 207-470 limits assumed): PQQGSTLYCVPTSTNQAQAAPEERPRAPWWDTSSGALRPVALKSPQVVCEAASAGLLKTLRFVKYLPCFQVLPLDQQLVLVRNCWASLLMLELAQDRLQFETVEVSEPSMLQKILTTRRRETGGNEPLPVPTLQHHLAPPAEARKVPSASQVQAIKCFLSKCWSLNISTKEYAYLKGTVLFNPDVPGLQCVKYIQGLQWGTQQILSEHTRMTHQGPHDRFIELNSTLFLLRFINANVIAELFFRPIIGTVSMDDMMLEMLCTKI
SMARCA2 act – increases SMARCA2 function in MMTV reporter cells; MG213 cells, MMTV-luciferase reporter, dexamethasone, overnight; activation, % at 9.1 µM; 1% of 370,000 active; AID 652017; in the data active = activation above about 7.8%;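 also: 0% = vehicle wells and 100% = reference activator wells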
hcDAF-12 act – activates DAF-12 receptor from parasite H. contortus; activation, % at 6.8 µM; 1.4% of 370,000 active; HEK293 hcDAF-12 lit1-tk-luc reporter, luminescence; 0% DMSO, 100% Δ7-dafachronic acid;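 active = activation above the mean of all tested compounds plus 3 SD, cut at about 5.5% in these data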;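 also: 100% = response to 3 µM Δ7-dafachronic acid high control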
DAX1 inh-2 – DAX1 (NR0B1) inhibition, primary screen. HEK293T StAR-luciferase reporter, SF-1/DAX-1 repression relief. inhibition, % at 6.8 µM. 1.1% of 370,000 active. AID 652010;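 active = inhibition above the mean over all tested compounds plus 3 SD, cut at about 3.6% in these data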;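 also: 0% = DAX-1 cells with DMSO and 100% = cells lacking DAX-1 with DMSO; higher inhibition means more luminescence from relief of DAX-1 repression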
ssDAF12 agonist – S. stercoralis DAF-12 activation, primary screen; AID 652126; activation, % at 6.8 µM; HEK293 ssDAF-12/GRIP1 lit1-tk-luc reporter, luminescence; % of 3 µM dafachronic acid response; 1% of 370,000 active;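 active = activation above the mean over all tested compounds plus 3 SD, cut at about 0.9% in these data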;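 also: 0% = DMSO-only wells and 100% = 3 µM delta7-dafachronic acid wells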
* = called active by the depositor; / = no result shown. The list is not random: actives were taken first. Their share in the collection is about 4.8%.

SMILES | hgDAF-12 ag | DAX1 inh-1 | SMARCA2 act | hcDAF-12 act | DAX1 inh-2 | ssDAF12 agonist
Cc1nc2sc(C(=O)NC3CC3)c(N)c2c(C)c1Cl | 8 | / | -1 | 4 | 1 | 0.9*
O=[N+]([O-])c1cccc(-c2nc(-c3ccccc3)no2)c1 | 5 | 2 | 8 | 3 | 1 | 0
CCOC(=O)C1C(C(=O)OCC)C(C)(C)C1N(C)C (stereo not drawn) | 2 | 1 | -4 | 2 | 1 | -1
O=C(NCCC(=O)N1CCN(c2ccccc2F)CC1)c1ccco1 | 1 | 0 | 1 | 1 | 3.7* | -1
CN(C)S(=O)(=O)c1ccc(C(=O)Nc2ccccn2)cc1 | 11* | 1 | 1 | 0 | 2 | -1
O=C(NCC1CCCCC1)c1ccc(F)cc1Cl | 3 | 7.4* | 2 | 1 | 1 | 0
COC(=O)c1ccccc1NC(=O)c1c(O)c2c([nH]c1=O)CCCC2 | 2 | 0 | -5 | -2 | 0 | -1
O=C(Cc1csc(Nc2nc(=S)[nH]c3ccccc23)n1)NCc1cccc(Cl)c1 | 0 | 0 | 1 | 6.5* | -1 | 1
CCC(C)c1ccc(NC(=O)C2CC3CCC2C3)cc1 (stereo not drawn) | 7 | 4.7* | 7 | 1 | 1 | -1
Cc1ccc(NC(=O)C=NOCC(=O)Nc2cc(C)cc(C)c2)cc1 | 4 | 1 | 3 | 1 | -1 | 0
CSc1nc(Cl)c(Cc2ccc(OCC(C)C)cc2)c(N2CCOCC2)n1 | 0 | -2 | 0 | 5.9* | -1 | -1
COC(=O)CN1C(=O)N(c2ccccc2)C(N(O)C(=O)Nc2ccccc2)C1(C)C (stereo not drawn) | 2 | 4.6* | -2 | -1 | 0 | -1
Cc1coc2c1c(C)cc1oc(=O)c(CC(=O)NCCCN3CCCC3=O)c(C)c12 | 0 | 1 | 2 | 0 | 0 | -1
COc1ccc(C(=O)NNC(=O)c2snnc2C)cc1 | 0 | 0 | 2 | -1 | 0 | 0
COc1ccc(-c2cc(C(=O)Nc3cccc(Cl)c3)no2)cc1 | 8 | 4.2* | 5 | 2 | 0 | -1
O=C(CN1CCOCC1)NNc1nc(-c2ccccc2)c2cc(Br)ccc2n1 | 0 | -1 | -1 | -1 | -1 | -1
Cc1ccc(S(=O)(=O)N2CCCCC2)cc1NC(=O)Cn1cc(C(F)(F)F)ccc1=O | 0 | 0 | -3 | 0 | 0 | -1
COc1cccc(/C=N/n2c(=S)n(C)c3ccccc32)c1OC | 0 | -2 | -4 | -1 | 0 | -1
Cc1ccc(S(=O)(=O)N2CCN(C(=O)COC(=O)CCCOc3ccccc3)CC2)c(C)c1 | 0 | 0 | -2 | -1 | -1 | -1
O=C(c1ccc(F)cc1F)N1CCC(Oc2cccnc2)CC1 | -3 | / | 2 | -2 | 0 | -1
CSc1ncccc1C(=O)Nc1nc2ccc(S(C)(=O)=O)cc2s1 | 5 | -1 | 8 | 1 | -2 | -1
O=C(Nc1nc2cc3c(cc2s1)OCO3)C1CC1 | 3 | 0 | 2 | -1 | 0 | -2
CNS(=O)(=O)c1ccc(CNC[C@H]2O[C@@H](n3ccc(N)nc3=O)[C@H](O)[C@@H]2O)cc1 | -1 | 4.6* | -1 | -1 | -1 | -1
CCC(C)N1CC23C=CC(O2)C(C(=O)OC)C3C1=O (stereo not drawn) | 4 | 6.7* | -1 | 1 | 0 | -2
COC(=O)c1ccc(Cn2ccc3ccc(-c4ccc5ccn(C(=O)c6ccccc6C)c5c4)cc32)cc1 | 3 | / | -1 | -1 | 0 | -1
SMILES | hgDAF-12 ag | DAX1 inh-1 | SMARCA2 act | hcDAF-12 act | DAX1 inh-2 | ssDAF12 agonist
COc1ccc(-c2ccc(SCC(=O)N3CCOCC3)nn2)cc1 | 4 | 1 | -1 | 0 | 1 | -1
CC(C)NC(=O)C1CCN(c2ccc(S(=O)(=O)N3CCOCC3)cc2Cl)CC1 | 1 | 0 | -1 | -1 | -1 | -2
Nc1ccccc1C#Cc1ccccc1 | 6 | 3 | 6 | 3 | 1 | 0
Nc1nc(SCC(=O)c2ccc(Cl)cc2)c2ncn(C3OC(CO)C(O)C3O)c2n1 (stereo not drawn) | 0 | 1 | -3 | 0 | 0 | -1
Cc1ccc2nc(-c3cccc(Br)c3)c(Cc3cccc(F)c3)n2c1 | 11* | / | 4 | 2 | 4.3* | 0
CC1CCN(CCCNC(=O)c2cc3c(=O)n(C)c4ccccc4c3n2C)CC1 | 2 | 6.0* | 0 | 3 | 4.7* | -1
CCCN1C(=S)c2ccccc2C1c1ccccc1 (stereo not drawn) | -1 | 4.7* | 0 | 4 | 0 | 1.3*
CC(=O)C1=C(O)C(=O)OC1c1ccc(C)cc1 (stereo not drawn) | -3 | 3 | -2 | -1 | 0 | -1
Cn1cncc1C(=O)c1ccccc1 | 0 | 2 | -1 | 2 | -1 | 1.1*
CC(C)=CC(=O)OCc1cc([N+](=O)[O-])cc2c1OCOC2 | 11* | 1 | 4 | 1 | 3.8* | 1.0*
CCOc1cc(/C=N/NC(=O)C(=O)N/N=C/c2ccc(O)c(OCC)c2)ccc1O | -1 | 2 | -2 | -2 | 0 | -1
COC(=O)C1CN(C2CC2)CCS(=O)(=O)N1Cc1cn(Cc2ccc(C)cc2)nn1 (stereo not drawn) | 1 | / | -5 | 0 | 1 | -1
COc1ccc(C(C)(O)c2nc(-c3ccoc3)cs2)cc1 (stereo not drawn) | 2 | / | 3 | 1 | -1 | -2
CCOC(=O)C(c1ccccc1)C(Nc1ccc(Cl)c(Cl)c1)c1ccccn1 (stereo not drawn) | 0 | / | 0 | 1 | 0 | 1.0*
COc1cccc(-c2ccc(SCC(=O)c3ccccc3)nn2)c1 | 3 | 0 | -1 | -3 | 0 | -2
COc1ccccc1-n1cnnc1SCC(=O)Nc1cccnc1Cl | 2 | 0 | -5 | 1 | 0 | -1
CCOC(=O)c1ccc(NC(=O)CSc2nnc(SCc3cccc4ccccc34)s2)cc1 | 3 | / | -6 | 2 | 0 | -1
O=C(NCc1cccs1)c1cccc2c(-c3ccc(F)c(F)c3)coc12 | -3 | / | -2 | 1 | 0 | 3.5*
COC(=O)C1CCN(C(=O)COC(=O)c2ccc(=O)n(Cc3ccccc3)n2)CC1 | 1 | 0 | -1 | 0 | 2 | -1
Cc1cc(C)nc(-n2ncc3c2CCCC3=O)n1 | 0 | 5.4* | 0 | -3 | 0 | -1
COc1ccc(CC(=O)NCCCSc2ccccc2)cc1OC | 0 | -1 | -1 | -1 | -2 | -1
O=C(Nc1ccccc1)c1ccn[nH]1 | 8 | 4.3* | 6 | 5 | 2 | 0

Screening results: PubChem BioAssay, The Scripps Research Institute Molecular Screening Center
